From the supplement of paper PMC10849652
About 7,900 targets were measured; listed, in parts, are those with a hit and a random draw of the rest. About 0.6% of all pairs of compound and target were hits. Unmarked numbers belong to inactive results.

Columns and labels:
Assay in all cases: log2 fold change, soluble protein after heating vs DMSO (PISA); higher = thermal stabilisation; K562 cells, 10 uM, 30 min; active = over 0.2 and 3.5 SD of the protein, either way, in both replicates (recomputed)
bafetinib = compound: Cc1ccc(NC(=O)c2ccc(CN3CC[C@H](N(C)C)C3)c(C(F)(F)F)c2)cc1Nc1nccc(-c2cncnc2)n1 [bafetinib]
How it was run: (§1)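 Aliquots of K562 cells (2×10^6 cells/mL) treated with 10 μM compound for 30 min were heated for 3 min over 48°C-58°C. After pooling and extraction in PBS with 0.5% NP-40 at 4°C, soluble protein from a 21,000xg, 90 min spin was quantified by TMTpro 16plex LC-MS/MS with channel sums equalised. Thermal stability is expressed against control samples, from duplicates, as a log2 fold change.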

[1] = compound: Cc1cccc(CC(=O)N2CCc3c2ccc(-c2cn(C)c4ncnc(N)c24)c3F)n1
How it was run: as §1

nilotinib = compound: Cc1cn(-c2cc(NC(=O)c3ccc(C)c(Nc4nccc(-c5cccnc5)n4)c3)cc(C(F)(F)F)c2)cn1 [nilotinib]
How it was run: as §1

[2] = compound: Cc1nc(Nc2n[nH]c3c2CN(C(=O)N[C@H](CN(C)C)c2ccccc2)C3(C)C)c2sccc2n1
How it was run: as §1

dasatinib = compound: Cc1nc(Nc2ncc(C(=O)Nc3c(C)cccc3Cl)s2)cc(N2CCN(CCO)CC2)n1 [dasatinib]
How it was run: as §1

[3] = compound: Cc1ncc(-c2ccnc(Nc3ccc(S(C)(=O)=O)cc3)n2)n1C(C)C
How it was run: as §1

[4] = compound: Cn1cc(-c2ccc3c(c2)CCN3C(=O)Cc2cccc(C(F)(F)F)c2)c2c(N)ncnc21
How it was run: as §1

[5] = compound: Cn1cc(-c2ccc3nnc(C(F)(F)c4ccc5ncccc5c4)n3n2)cn1
How it was run: as §1

tipifarnib = compound: Cn1cncc1[C@@](N)(c1ccc(Cl)cc1)c1ccc2c(c1)c(-c1cccc(Cl)c1)cc(=O)n2C [tipifarnib]
How it was run: as §1

mubritinib = compound: FC(F)(F)c1ccc(/C=C/c2nc(COc3ccc(CCCCn4ccnn4)cc3)co2)cc1 [mubritinib]
How it was run: as §1

[6] = compound: NC(=O)Nc1cc(-c2cccc(F)c2)sc1C(=O)N[C@H]1CCCNC1
How it was run: as §1

[7] = compound: NC(=O)c1cnc(N[C@@H]2CCCC[C@@H]2N)nc1Nc1cccc(-n2nccn2)c1
How it was run: as §1

[8] = compound: NC1(c2ccc(-c3nc4ccn5c(=O)[nH]nc5c4cc3-c3ccccc3)cc2)CCC1
How it was run: as §1

[9] = compound: NCC(=O)Nc1ccc(-n2nc(C(F)(F)F)cc2-c2ccc3c(ccc4ccccc43)c2)cc1
How it was run: as §1

entinostat = compound: Nc1ccccc1NC(=O)c1ccc(CNC(=O)OCc2cccnc2)cc1 [entinostat]
How it was run: as §1

vorinostat = compound: O=C(CCCCCCC(=O)Nc1ccccc1)NO [vorinostat]
How it was run: as §1

citarinostat = compound: O=C(CCCCCCNC(=O)c1cnc(N(c2ccccc2)c2ccccc2Cl)nc1)NO [citarinostat]
How it was run: as §1

silmitasertib = compound: O=C(O)c1ccc2c(c1)nc(Nc1cccc(Cl)c1)c1ccncc12 [silmitasertib]
How it was run: as §1

[10] = compound: O=C1NC(=O)C(c2cnc3ccccn23)=C1c1cn2c3c(cc(F)cc13)CN(C(=O)N1CCCCC1)CC2
How it was run: as §1

[11] = compound: c1cc(OCCN2CCCCC2)cc(-c2n[nH]c3ccc(-c4nnc[nH]4)cc23)c1
How it was run: as §1

UniProt P27105, sequence (P27105 whole entry, looked up): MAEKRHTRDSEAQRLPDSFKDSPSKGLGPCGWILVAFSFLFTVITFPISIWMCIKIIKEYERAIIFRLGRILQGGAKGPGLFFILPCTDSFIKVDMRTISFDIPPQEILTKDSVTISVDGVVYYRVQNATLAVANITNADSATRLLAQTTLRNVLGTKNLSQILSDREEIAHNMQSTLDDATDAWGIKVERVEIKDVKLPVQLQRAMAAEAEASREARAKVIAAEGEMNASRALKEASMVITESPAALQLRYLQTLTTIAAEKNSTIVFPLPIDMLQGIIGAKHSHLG
UniProt Q15833, sequence (Q15833 whole entry, looked up): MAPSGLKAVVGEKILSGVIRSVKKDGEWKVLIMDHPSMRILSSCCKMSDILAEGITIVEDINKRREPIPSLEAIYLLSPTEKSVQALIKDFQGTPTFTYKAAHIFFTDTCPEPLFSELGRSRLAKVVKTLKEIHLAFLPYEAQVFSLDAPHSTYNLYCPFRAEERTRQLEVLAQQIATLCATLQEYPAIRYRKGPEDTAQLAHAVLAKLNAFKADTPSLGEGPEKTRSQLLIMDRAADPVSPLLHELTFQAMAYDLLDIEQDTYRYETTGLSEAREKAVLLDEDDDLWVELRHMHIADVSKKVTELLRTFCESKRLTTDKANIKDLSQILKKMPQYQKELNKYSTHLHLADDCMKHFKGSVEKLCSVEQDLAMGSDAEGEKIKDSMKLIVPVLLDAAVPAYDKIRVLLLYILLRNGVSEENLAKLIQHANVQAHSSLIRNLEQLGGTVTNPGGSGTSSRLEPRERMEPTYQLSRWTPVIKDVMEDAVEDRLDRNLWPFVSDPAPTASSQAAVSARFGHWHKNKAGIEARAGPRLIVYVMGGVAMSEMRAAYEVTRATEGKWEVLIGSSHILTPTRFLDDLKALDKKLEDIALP
UniProt Q9BSF4, sequence (Q9BSF4 whole entry, looked up): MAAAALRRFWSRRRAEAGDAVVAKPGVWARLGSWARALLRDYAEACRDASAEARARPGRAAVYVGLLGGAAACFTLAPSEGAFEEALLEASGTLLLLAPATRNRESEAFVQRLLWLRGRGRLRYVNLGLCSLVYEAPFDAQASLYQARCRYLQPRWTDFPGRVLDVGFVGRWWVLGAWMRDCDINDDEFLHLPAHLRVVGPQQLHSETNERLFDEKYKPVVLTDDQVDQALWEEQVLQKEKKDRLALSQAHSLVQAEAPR
UniProt Q9BW92, sequence (Q9BW92 whole entry, looked up): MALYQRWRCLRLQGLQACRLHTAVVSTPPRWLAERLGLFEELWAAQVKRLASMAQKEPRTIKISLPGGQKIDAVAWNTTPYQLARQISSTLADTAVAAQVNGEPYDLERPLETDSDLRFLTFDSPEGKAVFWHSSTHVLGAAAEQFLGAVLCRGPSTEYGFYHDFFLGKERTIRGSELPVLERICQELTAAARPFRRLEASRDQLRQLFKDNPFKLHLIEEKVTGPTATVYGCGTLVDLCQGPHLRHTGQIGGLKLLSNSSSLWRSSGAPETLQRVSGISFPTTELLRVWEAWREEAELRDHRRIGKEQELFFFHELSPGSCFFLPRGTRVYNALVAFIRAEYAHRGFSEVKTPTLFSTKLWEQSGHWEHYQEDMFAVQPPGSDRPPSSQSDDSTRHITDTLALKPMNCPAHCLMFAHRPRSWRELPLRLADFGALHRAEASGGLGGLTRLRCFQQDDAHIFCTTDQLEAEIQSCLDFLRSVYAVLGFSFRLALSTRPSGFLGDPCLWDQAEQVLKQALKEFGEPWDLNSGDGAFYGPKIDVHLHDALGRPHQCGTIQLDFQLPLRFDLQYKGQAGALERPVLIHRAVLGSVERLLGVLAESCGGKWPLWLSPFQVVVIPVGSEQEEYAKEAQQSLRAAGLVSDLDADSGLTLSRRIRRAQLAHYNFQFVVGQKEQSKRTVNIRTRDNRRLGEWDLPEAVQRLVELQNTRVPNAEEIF
UniProt Q9Y5W9, sequence (Q9Y5W9 whole entry, looked up): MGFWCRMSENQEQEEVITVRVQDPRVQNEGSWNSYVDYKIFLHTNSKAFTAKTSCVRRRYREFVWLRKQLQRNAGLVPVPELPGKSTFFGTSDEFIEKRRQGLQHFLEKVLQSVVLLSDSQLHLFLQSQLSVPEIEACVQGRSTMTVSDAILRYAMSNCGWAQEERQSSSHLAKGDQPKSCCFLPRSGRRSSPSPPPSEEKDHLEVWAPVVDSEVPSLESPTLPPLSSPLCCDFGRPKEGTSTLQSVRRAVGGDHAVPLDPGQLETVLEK
UniProt Q92544, sequence (Q92544 whole entry, looked up): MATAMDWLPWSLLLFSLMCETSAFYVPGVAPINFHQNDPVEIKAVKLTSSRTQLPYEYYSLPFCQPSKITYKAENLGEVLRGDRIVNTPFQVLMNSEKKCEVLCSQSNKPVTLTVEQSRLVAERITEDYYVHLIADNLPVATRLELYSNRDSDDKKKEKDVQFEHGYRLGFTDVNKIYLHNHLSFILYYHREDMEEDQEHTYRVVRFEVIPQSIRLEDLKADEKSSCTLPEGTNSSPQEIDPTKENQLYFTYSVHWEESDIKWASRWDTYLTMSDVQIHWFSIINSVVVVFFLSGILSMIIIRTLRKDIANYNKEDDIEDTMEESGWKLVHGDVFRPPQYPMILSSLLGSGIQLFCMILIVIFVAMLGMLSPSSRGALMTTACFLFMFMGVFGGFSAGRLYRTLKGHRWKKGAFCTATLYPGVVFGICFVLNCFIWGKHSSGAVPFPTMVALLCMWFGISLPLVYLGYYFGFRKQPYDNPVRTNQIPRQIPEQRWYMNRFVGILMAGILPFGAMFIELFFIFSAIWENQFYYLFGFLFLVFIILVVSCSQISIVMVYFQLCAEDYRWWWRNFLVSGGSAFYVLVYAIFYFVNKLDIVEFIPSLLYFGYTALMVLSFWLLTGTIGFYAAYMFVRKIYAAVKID
UniProt Q07157, sequence (Q07157 whole entry, looked up): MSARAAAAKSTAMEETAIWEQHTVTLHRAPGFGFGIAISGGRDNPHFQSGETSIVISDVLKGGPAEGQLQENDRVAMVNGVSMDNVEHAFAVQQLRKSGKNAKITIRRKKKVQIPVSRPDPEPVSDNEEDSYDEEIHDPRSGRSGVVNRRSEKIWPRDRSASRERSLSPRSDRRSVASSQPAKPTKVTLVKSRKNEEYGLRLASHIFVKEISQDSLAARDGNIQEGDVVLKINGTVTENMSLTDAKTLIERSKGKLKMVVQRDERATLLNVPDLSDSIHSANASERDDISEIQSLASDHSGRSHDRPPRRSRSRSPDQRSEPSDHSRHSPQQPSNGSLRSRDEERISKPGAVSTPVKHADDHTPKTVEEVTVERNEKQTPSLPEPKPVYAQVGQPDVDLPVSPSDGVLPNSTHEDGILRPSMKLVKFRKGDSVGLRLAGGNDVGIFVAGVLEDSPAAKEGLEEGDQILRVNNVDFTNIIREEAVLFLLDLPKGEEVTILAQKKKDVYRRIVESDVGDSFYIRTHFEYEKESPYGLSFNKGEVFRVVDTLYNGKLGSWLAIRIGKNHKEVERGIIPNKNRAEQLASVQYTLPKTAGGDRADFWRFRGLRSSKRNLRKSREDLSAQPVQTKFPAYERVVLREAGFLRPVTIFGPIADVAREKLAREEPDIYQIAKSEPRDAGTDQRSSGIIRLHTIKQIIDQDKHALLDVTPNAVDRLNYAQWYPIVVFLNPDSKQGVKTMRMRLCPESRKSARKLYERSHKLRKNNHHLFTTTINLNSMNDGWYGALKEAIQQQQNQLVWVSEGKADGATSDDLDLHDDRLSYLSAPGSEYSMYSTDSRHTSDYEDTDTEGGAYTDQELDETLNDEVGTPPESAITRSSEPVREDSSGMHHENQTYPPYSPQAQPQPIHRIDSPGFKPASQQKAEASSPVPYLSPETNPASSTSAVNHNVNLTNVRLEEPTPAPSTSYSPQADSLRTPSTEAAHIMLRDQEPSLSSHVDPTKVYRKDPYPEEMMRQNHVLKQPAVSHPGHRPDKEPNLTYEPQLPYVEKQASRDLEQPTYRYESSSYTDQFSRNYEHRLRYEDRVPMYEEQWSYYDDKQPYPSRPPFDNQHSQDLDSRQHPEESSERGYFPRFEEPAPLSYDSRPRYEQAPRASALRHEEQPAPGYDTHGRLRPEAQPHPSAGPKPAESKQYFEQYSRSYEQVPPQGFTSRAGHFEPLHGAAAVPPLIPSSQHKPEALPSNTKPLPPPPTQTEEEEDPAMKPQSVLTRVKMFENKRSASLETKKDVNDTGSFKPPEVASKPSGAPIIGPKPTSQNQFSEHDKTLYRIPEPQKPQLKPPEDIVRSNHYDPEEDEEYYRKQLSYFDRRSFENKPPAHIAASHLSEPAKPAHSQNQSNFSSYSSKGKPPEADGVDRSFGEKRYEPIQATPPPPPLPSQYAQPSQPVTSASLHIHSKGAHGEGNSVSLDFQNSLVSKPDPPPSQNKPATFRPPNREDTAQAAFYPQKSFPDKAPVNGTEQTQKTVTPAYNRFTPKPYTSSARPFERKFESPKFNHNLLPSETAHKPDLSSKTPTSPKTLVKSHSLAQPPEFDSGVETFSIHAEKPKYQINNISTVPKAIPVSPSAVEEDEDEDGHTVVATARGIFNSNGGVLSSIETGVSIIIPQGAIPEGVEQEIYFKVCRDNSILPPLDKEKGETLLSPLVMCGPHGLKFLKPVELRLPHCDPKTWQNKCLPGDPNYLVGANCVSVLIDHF
UniProt Q9Y6I9, sequence (Q9Y6I9 whole entry, looked up): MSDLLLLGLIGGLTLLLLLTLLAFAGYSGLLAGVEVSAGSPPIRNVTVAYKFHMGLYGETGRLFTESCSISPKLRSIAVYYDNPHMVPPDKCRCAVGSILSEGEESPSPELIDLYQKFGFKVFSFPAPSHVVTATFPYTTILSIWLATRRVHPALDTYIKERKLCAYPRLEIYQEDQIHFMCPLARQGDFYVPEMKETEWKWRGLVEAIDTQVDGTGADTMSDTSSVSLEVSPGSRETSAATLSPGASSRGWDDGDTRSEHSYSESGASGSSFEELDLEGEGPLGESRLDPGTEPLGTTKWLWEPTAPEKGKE

Target	log2 fold change (bafetinib)	log2 fold change [1]	log2 fold change (nilotinib)	log2 fold change [2]	log2 fold change (dasatinib)	log2 fold change [3]	log2 fold change [4]	log2 fold change [5]	log2 fold change (tipifarnib)	log2 fold change (mubritinib)	log2 fold change [6]	log2 fold change [7]	log2 fold change [8]	log2 fold change [9]	log2 fold change (entinostat)	log2 fold change (vorinostat)	log2 fold change (citarinostat)	log2 fold change (silmitasertib)	log2 fold change [10]	log2 fold change [11]
TARS2 (UniProt Q9BW92)	-0.081	0.114	-0.094	-0.003	-0.055	0	0.084	0.022	-0.119	0.013	0.008	-0.018	-0.27 (active)	-0.031	0.011	-0.051	0.038	-0.005	-0.057	-0.008
TJP1 (UniProt Q07157)	-0.061	0.008	0.024	-0.199	-0.092	-0.037	-0.028	-0.02	-0.025	0.073	-0.043	-0.067	0.033	-0.071	0.044	0.049	0.041	-0.158	-0.056	-0.092
SPR (UniProt P35270)	-0.062	-0.102	-0.04	-0.012	0.467 (active)	-0.029	0.144	0.298	0.499 (active)	-0.083	0.006	0.13	0.491 (active)	-0.002	-0.049	-0.154	-0.041	0.004	0.176	0.066
STK17B (UniProt O94768)	0.024	–	–	–	–	–	–	–	–	–	–	–	–	–	–	–	–	–	–	–
TIMM29 (UniProt Q9BSF4)	-0.051	-0.077	-0.002	0.069	-0.031	-0.039	-0.029	0.057	-0.046	0.064	-0.16	-0.024	-0.069	-0.011	-0.04	-0.093	-0.016	0.006	-0.08	-0.004
TARBP1 (UniProt Q13395)	-0.022	0.005	0.019	0.081	-0.058	-0.026	0.116	-0.013	0.036	-0.055	-0.033	0.048	-0.027	0.014	-0.044	0.003	0.079	0.034	0.053	0
SMAD9 (UniProt O15198)	-0.102	-0.226	-0.113	0.004	-0.077	-0.114	0.058	0.015	-0.069	-0.067	-0.114	0.001	-0.069	0.05	-0.076	0.006	-0.017	-0.055	-0.111	-0.029
TBC1D10B (UniProt Q4KMP7)	-0.01	0.022	0.013	-0.09	-0.064	-0.149	0.07	0	0.039	0.013	-0.141	0.007	0.038	-0.027	0.017	-0.03	0.039	-0.009	-0.005	-0.283 (active)
SNUPN (UniProt O95149)	-0.031	0.006	-0.025	-0.009	-0.051	0.018	0.013	-0.054	0.003	0.06	-0.031	-0.06	-0.095	-0.063	0.06	0.027	-0.082	0.027	-0.077	0.071
STXBP2 isoform 3 (UniProt Q15833)	0.088	0.096	-0.099	-0.147	-0.131	-0.014	0.073	0.086	-0.086	0.164	-0.084	-0.066	-0.12	-0.051	0.035	0.105	0.046	0.112	0.141	0.036
TEX264 (UniProt Q9Y6I9)	0.391	0.007	0.241	0.111	0.265	0.845 (active)	0.047	0.114	-0.006	0.047	0.548 (active)	-0.001	0.215	-0.033	0.006	-0.012	-0.054	0.02	-0.093	0.515
TGFBI (UniProt Q15582)	-0.241	0.148	-0.099	0.054	-0.04	0.167	0.197	0.098	-0.063	-0.02	-0.037	-0.136	-0.116	-0.116	0.056	0.309	-0.056	0.114	-0.01	0.202
SNX11 (UniProt Q9Y5W9)	-0.259	0.081	-0.033	-0.108	-0.022	-0.44 (active)	0.077	0.002	0.178	-0.015	-0.052	-0.277	-0.378 (active)	-0.052	0.097	0	0.233	0.025	-0.023	-0.072
STOM (UniProt P27105)	-0.01	0.043	0.039	-0.007	0.039	-0.03	-0.043	0.055	0.031	-0.008	-0.104	-0.043	-0.069	-0.019	-0.003	0.025	0.007	0.067	0.042	-0.091
SORT1 (UniProt Q99523)	-0.494 (active)	-0.011	0.041	-0.023	0.02	-0.122	0.018	-0.026	0.076	0.045	-0.005	-0.032	-0.687 (active)	0.038	-0.017	-0.002	0.073	0.006	0.004	-0.139
SLC7A6 (UniProt Q92536)	0.042	0.029	0.046	0.008	0.04	-0.007	0.024	-0.087	-0.016	0.049	-0.07	0.089	0.06	-0.017	-0.029	-0.003	0.026	0.007	-0.135	-0.049
TM9SF4 (UniProt Q92544)	0.034	0.252 (active)	0.005	0.012	0.127	0.037	-0.021	0.004	-0.061	0.007	0.024	0.064	-0.061	0.032	-0.01	0.146	0.044	0.03	-0.011	-0.057
